# Screens (PubChem)
# An excerpt weighted towards active compounds, which were near 4% of everything screened.
# MITF act – activators of MITF-driven TRPM1 promoter activity in SK-MEL-5 cells. SK-MEL-5 TRPM1-promoter luciferase, 24 h; % of positive control, neutral wells = 0. activation, % at 12.5 µM. 300,000 tested, 0.75% active. AID 588334;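 active means mean activation of at least 80% with every replicate also reaching 80%; inconclusive means mean reaches 80% but some replicate falls short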;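 further: 0% = neutral control wells and 100% = parthenolide positive control wells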
# LMP1 NFkB inh – inhibitors of Epstein-Barr LMP1-induced NF-kappaB reporter. LMP1-induced NF-kappaB luciferase reporter cells, luminescence. inhibition, % at 12.5 µM. 350,000 tested, 0.69% active; in the data active means inhibition above about 41%; inconclusive means no clear call, values can overlap the other calls;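 further: 0% = neutral control wells and 100% = reference inhibitor control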
# TRPM1 prom inh – MITF TRPM1 promoter inhibition in SK-MEL-5 cells | SK-MEL-5 TRPM1 promoter luciferase, 24 h | inhibition, % at 12.5 µM | 330,000 tested, 0.83% active | AID 488899;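 active means mean inhibition across replicates of 60% or more, whatever share of single replicates reaches that level; inconclusive means some that reach 60%, reason not given; inactive means mean inhibition across replicates below 60%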
# Wnt act – activators of Wnt/beta-catenin signaling. activation, % at 9.35 µM. Wnt/beta-catenin reporter cell assay, activator, plate reader. 300,000 tested, 1.2% active; in the data active means activation above about 30%, passing the limit was not always enough; inconclusive means no clear call, values can overlap the other calls;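 further: 0% = neutral control wells and 100% = positive control wells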
# esBAF inh – inhibitors of esBAF chromatin remodeling in mouse ES cells; Bmi1-luciferase knock-in reporter, 24 h; 100% = twice the neutral-well signal; reporter increase, % at 12.5 µM; AID 602393; 350,000 tested, 2% active; in the data active means activation above about 40%; inconclusive means no clear call, values can overlap the other calls;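 further: 0% = median of the plate's neutral control wells and 100% = double that signal; a rise in the Bmi1 reporter signal indicates esBAF inhibition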
# Statin myotox sup – suppressors of simvastatin-induced myotoxicity in C2C12 myotubes; rescue of ATP level, % at 7.49 µM; 330,000 tested, 0.78% active; ATP luminescence, 48 h; scaled: DMSO 0, geranylgeraniol control 100;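 active means mean ATP rescue above about 67%, or every replicate alone reaching that limit, limit read from the data, passing the limit was not always enough; inconclusive means no clear call, values can overlap the other calls; inactive means mean under the limit and some replicate under it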;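 further: myotubes were challenged with 10 µM simvastatin during compound exposure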
# * marks the source's active call; other numbers are inactive results; ? = inconclusive; . = not tested or not shown; ! = repeats disagree.
SMILES,MITF act,LMP1 NFkB inh,TRPM1 prom inh,Wnt act,esBAF inh,Statin myotox sup
O=C(Cc1ccc(Cl)c(Cl)c1)NCC1(N2CCOCC2)CCCCC1,4,5,-4,45*,.,.
CCOC(=O)[C@]12Cc3cc(Cl)ccc3[C@H]1N(Cc1ccccc1)C(=O)c1ccccc12,1,-5,-3,-5,0,29
COC(=O)C1C2c3ccccc3C(c3ccccc32)C1C(=O)OC (stereo not given),-6,-6,7,1,-1,-16
CCc1ccc(-c2nn(Cc3ccccc3)cc2C=O)cc1,69,-25,-51,14,67*,-6
O=C1CCCN1C(=O)c1cncc(Br)c1,.,-6,0,.,.,.
C=C1C(=O)O[C@@H]2C[C@@H](C)[C@@H]3C=CC(=O)[C@@]3(C)[C@@H](OC(=O)CC(=O)O[C@H]3[C@@H]4C(=C)C(=O)O[C@@H]4C[C@@H](C)[C@@H]4C=CC(=O)[C@]43C)[C@H]12,-98,92*,98*,-20,-87,-367
COc1cc2c(cc1/C=C/[N+](=O)[O-])OCO2,-82,-1,79*,16,2,2
CC(C)CN(CC(C)C)C(=O)C1C2c3ccccc3C(c3ccccc32)C1C(=O)O (stereo not given),12,-2,-10,-2,.,.
COC(=O)c1ccc(NC(=O)CSc2nc3ccc(N4C(=O)C5C6C=CC(C6)C5C4=O)cc3s2)cc1 (stereo not given),-61,14,62*,-1,.,.
Cc1ccc2c(C)c3ccc4ccccc4c3c[n+]2c1,-67,-5,68*,-5,-24,-21
CCOC(=O)C(O)(c1ccc(NC(=O)NC2CCCCC2)cc1)C(F)(F)F (stereo not given),47,-12,-49,6,46*,-40
Cn1cc(C(=O)OCC(=O)Nc2ccccc2)c2ccccc21,7,1,-7,2,-2,9
COC(=O)C1=C(c2ccc(Cl)c(C(F)(F)F)c2)C[C@@H]2CC[C@H]1N2C(=O)NCCOc1ccccc1,0,12,-2,.,-1,12
CN1C(=O)/C(=C/c2ccc(N3CCCCCC3)o2)C(=O)NC1=S,.,-16,-47,44*,3,-13
CN(C)c1ccccc1,.,4,.,0,-1,3
Cc1cc(C(=O)NP(=O)(N2CCOCC2)N2CCOCC2)c(C)n1C1CC1,-6,0,7,-1,.,.
CC1(C)C[C@H]2C=C(C=O)[C@]3(C=O)C[C@]3(C)[C@H]2C1,-87,-83,88*,-1,-54,-54
Cc1ccc(N)c(N)c1,99*,-15,-103,29,-22,0
Nc1cncc(C(=O)O)c1,11,61*!,5,-1,-3,-9
Oc1ccccc1-[n+]1c(-c2ccccc2)cc(-c2ccccc2)cc1-c1ccccc1,-11,4,12,-3,-14,-176
C=C1C(=O)O[C@@H]2C[C@@H](C)[C@@H]3C4OC4C(=O)[C@@]3(C)[C@@H](O)[C@H]12 (stereo not given in full),-100,100*,101*,-26,12,80*
C=CCn1c(O)c(C(CC)=NCCCO)c(=O)[nH]c1=O,9,3,-8,.,-2,-9
Cn1cc(C(=O)OCC(=O)N2CCCCC2)c2ccccc21,9,-5,-8,50*,28,2
COc1ccc(C2c3c(nc(C)[nH]c3=O)Oc3c2c(=O)oc2ccccc32)cc1 (stereo not given),.,.,.,36*,.,.
CCCCCCn1c(=O)c(C(=O)Nc2cccc(C)n2)c(O)c2ccccc21,-1,7,1,.,2,-10
SMILES,MITF act,LMP1 NFkB inh,TRPM1 prom inh,Wnt act,esBAF inh,Statin myotox sup
c1ccc(CCn2nnnc2CN2CCC(n3nnc4ccccc43)CC2)cc1,-6,6,8,-4,-13,-20
CCN1C[C@]2(C)CC[C@H](O)[C@]34C1[C@H](C[C@H]23)[C@@]1(O)C[C@H](OC)[C@H]2C[C@@H]4[C@@H]1C2O (stereo not given in full),8,90*,-5,-2,0,-2
Cc1ccsc1/C=C1\C(=O)NC(=S)N(C)C1=O,-70,6,70*,2,-1,0
CN1C(=O)/C(=C/c2ccc(Cl)s2)C(=O)NC1=S,.,-4,-1,-1,6,1
COc1ccc(-c2nc3ccccc3c(=O)n2-c2ccc(OC)cc2)cc1,6,-1,-5,0,.,.
CC1(C)N(O)C2CCCCC2N1O (stereo not given),-4,6,7,-1,-7,107*
C[n+]1c2ccccc2nc2ccc(NCCO)cc21,-3,11,4,14,13,-3
CCCC(=O)c1ccc(CP(=O)(OCC)OCC)o1,.,-13,14,1,.,.
O=C1NC(=O)N(CCc2ccc(F)cc2)C(=O)/C1=C\C=C\c1ccccc1,-89,-26,90*,-7,-1,20
O=c1[nH]c2ccccc2n1C1CCN(C(c2cccs2)c2nnnn2Cc2ccccc2)CC1 (stereo not given),.,.,.,-3,-5,7
c1cncc(C2Nc3cccc4cccc(c34)N2)c1,-23,8,19,-9,3,6
O=C1C(c2ccccc2)=C(N2CC2)c2ccccc21,-4,3,6,.,.,.
C=CCN=C(SCC(=O)c1ccc(Cl)cc1)c1c(O)n(C)c(=O)n(C)c1=O,.,15,8,8,-18,3
CC(=O)N(C)C1=Nc2ccc(Cl)cc2C(c2ccccc2)=[N+]([O-])C1,0,70*,-2,-1,-4,10
COc1ccc(-[n+]2c(-c3ccccc3)cc(-c3ccc(C)cc3)cc2-c2ccccc2)cc1,-73,-1,74*,-7,-33,-135
COc1ccc(CC2C(=O)NC(C)C(=O)N(C)C3C(=O)N(C)C(Cc4ccc(O)c(c4)Oc4ccc(cc4)C3O)C(=O)NC(C)C(=O)NC(C)C(=O)N2C)cc1 (stereo not given),.,85*,104*,-10,.,.
CN1CCN(c2cccc3c2C(=O)c2ccccc2C3=O)CC1,3,6,-9,-2,.,.
Brc1ccc(Oc2cc(Br)c(Br)cc2Br)c(Br)c1,17,-11,-14,5,-4,-3
